# Measured values as given in ChEMBL document CHEMBL3988442, “University of Dundee, Small-Polar-MMV Screening Library” (2021).
# For some of these results: Potency and affinity values are given separately.
# Key:
# Set-up in all cases: scale not given: direction of the effect not stated beside the values
# [1] = molecular target: Protein translocase subunit SecA (Escherichia coli (strain K12)) (UniProt P10408); experiment: Assay to Identify E. coli SecA ATPase Inhibitors; format: functional; settings: 30 µM
# Chain of Protein translocase subunit SecA (Escherichia coli (strain K12)) (P10408 whole entry): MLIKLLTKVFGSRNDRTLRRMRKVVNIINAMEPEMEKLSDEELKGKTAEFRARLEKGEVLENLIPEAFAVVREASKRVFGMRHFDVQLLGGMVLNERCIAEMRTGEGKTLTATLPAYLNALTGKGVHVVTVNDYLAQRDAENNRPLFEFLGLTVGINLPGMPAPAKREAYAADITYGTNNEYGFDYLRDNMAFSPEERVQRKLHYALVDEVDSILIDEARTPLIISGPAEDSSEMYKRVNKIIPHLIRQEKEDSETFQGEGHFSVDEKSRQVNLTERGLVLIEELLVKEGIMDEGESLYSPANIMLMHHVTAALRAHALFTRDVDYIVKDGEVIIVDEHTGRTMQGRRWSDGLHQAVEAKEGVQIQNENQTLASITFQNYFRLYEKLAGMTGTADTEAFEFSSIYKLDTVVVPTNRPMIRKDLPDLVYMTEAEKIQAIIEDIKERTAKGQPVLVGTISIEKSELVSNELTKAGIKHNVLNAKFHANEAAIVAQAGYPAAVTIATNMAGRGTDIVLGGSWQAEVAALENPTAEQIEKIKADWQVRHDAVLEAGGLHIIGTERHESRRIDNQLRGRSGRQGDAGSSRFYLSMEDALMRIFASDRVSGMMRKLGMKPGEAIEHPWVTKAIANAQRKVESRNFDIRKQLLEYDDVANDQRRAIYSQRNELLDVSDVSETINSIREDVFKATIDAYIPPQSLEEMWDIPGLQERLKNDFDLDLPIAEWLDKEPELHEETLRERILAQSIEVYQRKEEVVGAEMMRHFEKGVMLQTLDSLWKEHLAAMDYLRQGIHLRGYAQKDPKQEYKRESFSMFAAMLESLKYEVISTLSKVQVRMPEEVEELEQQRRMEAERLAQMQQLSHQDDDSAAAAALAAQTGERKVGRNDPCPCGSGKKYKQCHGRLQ
# [2] = molecular target: T1, Ubiquitin-activating enzyme e1, putative (Leishmania donovani (strain BPK282A1)) (UniProt E9BSI1); experiment: Leishmania donovani Ubiquitin Activating Enzyme (LdE1); format: functional; settings: 30 µM
# T1 sequence (whole entry): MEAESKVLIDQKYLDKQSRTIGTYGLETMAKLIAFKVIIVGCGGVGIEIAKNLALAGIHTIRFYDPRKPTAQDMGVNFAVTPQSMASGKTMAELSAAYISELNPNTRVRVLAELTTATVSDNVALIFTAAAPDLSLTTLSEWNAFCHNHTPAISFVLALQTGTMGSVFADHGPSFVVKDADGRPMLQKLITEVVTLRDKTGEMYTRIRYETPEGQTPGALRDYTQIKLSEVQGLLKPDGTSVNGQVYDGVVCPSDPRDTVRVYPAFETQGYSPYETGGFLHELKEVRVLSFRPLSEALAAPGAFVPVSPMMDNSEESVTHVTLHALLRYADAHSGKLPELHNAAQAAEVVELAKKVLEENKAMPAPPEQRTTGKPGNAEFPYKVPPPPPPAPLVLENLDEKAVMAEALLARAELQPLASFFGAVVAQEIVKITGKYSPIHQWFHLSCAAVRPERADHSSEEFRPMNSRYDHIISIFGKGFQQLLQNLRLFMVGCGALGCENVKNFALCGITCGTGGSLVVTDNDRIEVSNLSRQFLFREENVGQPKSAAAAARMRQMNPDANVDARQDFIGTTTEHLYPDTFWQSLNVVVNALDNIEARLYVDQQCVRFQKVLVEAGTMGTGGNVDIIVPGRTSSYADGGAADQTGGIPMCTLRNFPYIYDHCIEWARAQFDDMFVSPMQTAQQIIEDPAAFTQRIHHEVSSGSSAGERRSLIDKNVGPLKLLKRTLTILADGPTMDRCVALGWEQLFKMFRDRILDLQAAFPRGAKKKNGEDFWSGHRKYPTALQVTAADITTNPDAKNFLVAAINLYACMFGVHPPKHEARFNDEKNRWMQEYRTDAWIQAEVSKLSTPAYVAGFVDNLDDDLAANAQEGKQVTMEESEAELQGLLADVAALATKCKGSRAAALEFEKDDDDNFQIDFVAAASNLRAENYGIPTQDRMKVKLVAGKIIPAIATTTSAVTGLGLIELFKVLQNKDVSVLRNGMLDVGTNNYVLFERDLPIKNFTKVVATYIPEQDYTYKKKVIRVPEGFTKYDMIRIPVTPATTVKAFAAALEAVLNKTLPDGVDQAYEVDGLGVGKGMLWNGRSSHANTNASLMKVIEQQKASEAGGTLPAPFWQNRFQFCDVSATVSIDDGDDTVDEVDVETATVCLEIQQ
# [3] = molecular target: AMP-activated protein kinase, AMPK (Homo sapiens) (UniProt P54646+O43741+P54619+Q9UGJ0+Q9Y478+Q13131+Q9UGI9); experiment: AMP-dependent Kinase enzyme assay. An in vitro enzyme assay that detects ADP turnover that is directly proportional to AMPK activity. This uses naive AMPK that is activated during the assay with MK-8722; format: functional; settings: 30 µM
# [4] = molecular target: Sialic acid-binding Ig-like lectin 9 (Homo sapiens) (UniProt Q9Y336); experiment: Hs-Siglec9 ALPHAscreen SOP 20170721; settings: 10 µM
# Chain of Sialic acid-binding Ig-like lectin 9 (Homo sapiens) (Q9Y336 whole entry): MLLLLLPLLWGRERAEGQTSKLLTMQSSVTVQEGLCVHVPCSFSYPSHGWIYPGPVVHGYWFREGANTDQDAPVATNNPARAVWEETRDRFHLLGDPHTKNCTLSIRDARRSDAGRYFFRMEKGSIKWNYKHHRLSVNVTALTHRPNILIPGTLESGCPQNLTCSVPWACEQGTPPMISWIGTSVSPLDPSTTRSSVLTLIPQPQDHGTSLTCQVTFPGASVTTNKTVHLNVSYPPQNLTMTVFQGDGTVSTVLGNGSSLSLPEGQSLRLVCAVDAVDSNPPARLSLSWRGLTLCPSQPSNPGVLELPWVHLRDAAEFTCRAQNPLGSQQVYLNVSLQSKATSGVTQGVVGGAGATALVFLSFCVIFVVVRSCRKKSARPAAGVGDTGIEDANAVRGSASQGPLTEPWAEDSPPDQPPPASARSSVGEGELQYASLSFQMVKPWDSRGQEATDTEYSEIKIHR
# Trypanosoma cruzi = experiment: Trypanosoma cruzi phosphomannomutase and mannose-1-phosphate guanylyltransferase assay; format: functional; settings: 10 µM
# [5] = molecular target: T2, Arginase-2, mitochondrial (Homo sapiens) (UniProt P78540); experiment: in vitro enzyme assay to detect the production of urea directly proportional to the activity of Arginase II; format: functional; settings: 33.3 µM; further: in the data most compounds retested in dose-response had high values
# T2 sequence (whole entry): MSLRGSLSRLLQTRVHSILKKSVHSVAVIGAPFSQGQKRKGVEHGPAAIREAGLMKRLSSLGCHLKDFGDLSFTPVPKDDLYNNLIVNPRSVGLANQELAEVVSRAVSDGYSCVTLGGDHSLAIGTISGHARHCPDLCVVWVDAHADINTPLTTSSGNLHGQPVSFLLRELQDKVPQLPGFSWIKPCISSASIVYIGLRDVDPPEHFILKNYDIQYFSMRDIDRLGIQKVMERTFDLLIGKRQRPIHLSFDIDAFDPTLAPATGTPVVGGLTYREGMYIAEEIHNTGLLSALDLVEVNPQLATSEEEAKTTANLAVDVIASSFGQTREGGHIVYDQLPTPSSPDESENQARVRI
# [6] = molecular target: T3, Proteasome subunit beta (Trypanosoma cruzi) (UniProt O96673); experiment: Trypanosoma cruzi proteasome chymotrypsin-like activity (TcProtChymo) assay.; further: in the data most compounds retested in dose-response had high values; format: functional; settings: 9.37 µM
# T3 sequence (whole entry): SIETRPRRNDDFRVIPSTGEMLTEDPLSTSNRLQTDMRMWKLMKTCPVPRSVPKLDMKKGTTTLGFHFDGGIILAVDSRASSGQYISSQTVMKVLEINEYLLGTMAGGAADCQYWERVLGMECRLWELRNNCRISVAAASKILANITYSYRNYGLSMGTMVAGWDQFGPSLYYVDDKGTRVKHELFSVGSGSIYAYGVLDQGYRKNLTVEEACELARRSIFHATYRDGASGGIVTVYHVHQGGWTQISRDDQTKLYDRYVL
# Homo sapiens = species on record: Homo sapiens; experiment: To identify inhibition of the IFN signalling (Jak-Stat) pathway via expression of an eGFP reporter gene under the control of an IFN-stimulated response element (ISRE) containing MxA promoter.; format: functional; settings: 30 µM
# [7] = molecular target: T4, Tyrosyl-tRNA synthetase, putative (Trypanosoma cruzi (strain CL Brener)) (UniProt Q4DSP6); experiment: Trypanosoma cruzi tyrosyl tRNA synthetase (TcYRS) _High Tyrosine SOP; format: functional; settings: 30 µM; further: in the data most compounds retested in dose-response had high values
# T4 sequence (whole entry): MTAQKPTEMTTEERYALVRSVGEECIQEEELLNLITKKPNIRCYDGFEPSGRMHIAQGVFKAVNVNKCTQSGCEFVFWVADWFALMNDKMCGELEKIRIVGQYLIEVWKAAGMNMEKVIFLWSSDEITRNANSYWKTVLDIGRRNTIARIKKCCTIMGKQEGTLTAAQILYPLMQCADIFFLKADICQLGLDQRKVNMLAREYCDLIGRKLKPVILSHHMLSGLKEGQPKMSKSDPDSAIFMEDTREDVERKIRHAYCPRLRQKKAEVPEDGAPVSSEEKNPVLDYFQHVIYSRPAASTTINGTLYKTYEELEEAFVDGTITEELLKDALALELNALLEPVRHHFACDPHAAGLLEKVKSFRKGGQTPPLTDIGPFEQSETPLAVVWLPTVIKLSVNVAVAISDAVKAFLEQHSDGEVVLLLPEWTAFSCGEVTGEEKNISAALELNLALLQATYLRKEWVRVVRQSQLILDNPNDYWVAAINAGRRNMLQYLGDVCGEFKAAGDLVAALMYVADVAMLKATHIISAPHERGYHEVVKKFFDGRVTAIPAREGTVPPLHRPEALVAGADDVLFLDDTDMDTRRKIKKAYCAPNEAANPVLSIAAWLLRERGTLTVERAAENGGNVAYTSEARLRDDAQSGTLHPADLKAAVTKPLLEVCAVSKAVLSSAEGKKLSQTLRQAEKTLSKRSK
# [8] = molecular target: T4, Tyrosyl-tRNA synthetase, putative (Trypanosoma cruzi (strain CL Brener)); experiment: Trypanosoma cruzi tyrosyl tRNA synthetase (TcYRS) SOP; format: functional; settings: 30 µM
# [9] = molecular target: Chromo domain-containing protein 1 (Saccharomyces cerevisiae (strain ATCC 204508 / S288c) (Baker's yeast)) (UniProt P32657); experiment: ScCHD-1 Enzyme Inhibition Assay; format: functional; settings: 30 µM; further: in the data most compounds retested in dose-response had high values
# Chain of Chromo domain-containing protein 1 (Saccharomyces cerevisiae (strain ATCC 204508 / S288c) (Baker's yeast)) (P32657 whole entry, the tested form may be a part): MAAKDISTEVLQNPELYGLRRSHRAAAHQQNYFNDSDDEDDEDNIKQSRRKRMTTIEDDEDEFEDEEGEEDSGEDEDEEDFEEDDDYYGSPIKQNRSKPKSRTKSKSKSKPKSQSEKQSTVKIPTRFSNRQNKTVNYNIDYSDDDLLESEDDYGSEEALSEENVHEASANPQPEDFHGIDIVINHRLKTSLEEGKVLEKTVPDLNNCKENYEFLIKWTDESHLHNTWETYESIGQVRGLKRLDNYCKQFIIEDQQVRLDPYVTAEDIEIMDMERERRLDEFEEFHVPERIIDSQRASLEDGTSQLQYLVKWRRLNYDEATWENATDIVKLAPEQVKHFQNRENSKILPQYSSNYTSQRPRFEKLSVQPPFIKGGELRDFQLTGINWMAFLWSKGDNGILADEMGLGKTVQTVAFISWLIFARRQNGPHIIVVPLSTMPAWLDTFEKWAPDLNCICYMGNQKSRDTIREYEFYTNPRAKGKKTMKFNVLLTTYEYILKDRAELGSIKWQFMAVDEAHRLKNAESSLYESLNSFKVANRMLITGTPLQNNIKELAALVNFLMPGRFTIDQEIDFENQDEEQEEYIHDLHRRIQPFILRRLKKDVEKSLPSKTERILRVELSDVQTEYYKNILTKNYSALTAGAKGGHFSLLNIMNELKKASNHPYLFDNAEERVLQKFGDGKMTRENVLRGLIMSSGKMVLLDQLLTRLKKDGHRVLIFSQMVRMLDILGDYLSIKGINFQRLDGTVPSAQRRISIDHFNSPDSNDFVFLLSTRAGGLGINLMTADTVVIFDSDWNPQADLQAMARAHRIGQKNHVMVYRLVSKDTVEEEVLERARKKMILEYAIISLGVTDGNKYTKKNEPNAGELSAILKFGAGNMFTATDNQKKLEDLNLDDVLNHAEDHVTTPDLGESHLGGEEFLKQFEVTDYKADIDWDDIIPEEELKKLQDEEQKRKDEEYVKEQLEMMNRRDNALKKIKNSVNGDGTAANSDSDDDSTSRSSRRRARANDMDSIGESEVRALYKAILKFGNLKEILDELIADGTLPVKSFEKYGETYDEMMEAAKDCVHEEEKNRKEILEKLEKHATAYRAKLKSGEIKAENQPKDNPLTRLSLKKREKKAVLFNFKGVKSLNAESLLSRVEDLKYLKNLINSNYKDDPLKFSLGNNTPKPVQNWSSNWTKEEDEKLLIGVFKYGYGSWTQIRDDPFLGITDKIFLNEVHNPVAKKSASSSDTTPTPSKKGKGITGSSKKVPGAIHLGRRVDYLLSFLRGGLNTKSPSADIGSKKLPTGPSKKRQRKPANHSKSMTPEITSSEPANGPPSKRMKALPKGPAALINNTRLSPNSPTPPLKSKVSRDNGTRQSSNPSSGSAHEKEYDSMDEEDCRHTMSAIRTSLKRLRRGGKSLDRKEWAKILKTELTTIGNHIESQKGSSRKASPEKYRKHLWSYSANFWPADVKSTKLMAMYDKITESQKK
SMILES,Percent Effect [1] [%],Percent Effect [2] [%],Percent Effect [3] [%],Percent Effect [4] [%],Percent Effect (Trypanosoma cruzi) [%],Percent Effect [5] [%],Percent Effect [6] [%],Percent Effect (Homo sapiens) [%],Percent Effect [7] [%],Percent Effect [8] [%],Percent Effect [9] [%]
NC(=O)CN1CCCN(C(=O)c2ccn(-c3ccccc3)n2)CC1,0.801,9.72,-1.01,12.3,1.26,9.71,11.9,13.7,5.26,7.69,-4.05
Cc1cc(C)c(CNC(=O)NCC2CCCN2C)c(=O)[nH]1 (stereo not given),-7.62,2.63,-1.76,2.1,-4.89,-2.68,4.84,25.4,-4.41,-2.44,-2.8
CCC(O)CNC(=O)c1coc(COc2ccc3sc(C)nc3c2)n1 (stereo not given),-6.39,-2.74,-4.19,-4.04,-0.392,-2.73,0.71,50,-1.07,0,2.81
CCN1CCN(S(=O)(=O)c2cc(Cl)c(Cl)cc2C)CC1,-2.56,2.6,5.2,3.88,-3.83,-4.14,-4.99,-8.04,-28,1.24,3.26
Cc1ccoc1C(=O)NC1CCN(Cc2csc3c(F)cccc23)CC1,-4.82,-1.27,-4.47,-1.87,-0.308,-3.66,9.61,17.2,6.25,10.1,-13.8
Cc1ccc2cc(CNCCCO)c(=O)[nH]c2c1,2.35,9.46,7.11,-4.27,-5.34,4.41,5.15,8.44,1.07,9.09,-13.8
O=C(NCc1cnc2n1CCN(c1ncc(F)cn1)CC2)C1CCC1,-3.67,0,0.174,23.6,2.83,1.24,-0.772,-4.55,4.3,3.7,0.0919
Cc1ccc(S(=O)(=O)Nc2ccc(=O)n(C)c2)cc1,-2.01,20.2,-48.5,-4.13,2.55,4.18,17.1,36,6.4,13.9,-4.02
CCc1ccc(C(=O)Nc2ccc(CC3CC(=O)NC3=O)cc2)cc1 (stereo not given),-1.66,8.22,15.3,3.15,1.76,5.46,11.9,11.7,2.15,12.5,-6.28
CC(C)n1cnc2c1C(C(=O)NCCC#N)N(Cc1ccccc1)CC2 (stereo not given),-5.9,16,-5.79,0.457,4.44,-40,14,-0.451,2.08,15,-7.21
CN(Cc1nnc(C2CC2)n1C)C1CCN(Cc2ccc(F)cc2)C1 (stereo not given),-0.349,18.9,-8.58,2.26,0.283,-8.02,13,5.85,-1.48,18.5,-10.5
Cc1cncc(C(=O)N2CCCCC2c2nc(C)cs2)c1 (stereo not given),-4.34,-36.4,-2.13,4.39,8.99,3.92,9.29,16.2,9.71,21.9,-10.7
Cc1nc(C)n(CC2CCCN(c3ncnc4[nH]ccc34)C2)n1 (stereo not given),-4.25,11.4,69.9,5.73,-4.21,0.645,15.8,42.8,6.25,5.06,-4.67
NC(=O)c1ccc(OCC(=O)N2CCCC(n3cccn3)C2)cc1 (stereo not given),-3.58,15.6,6.85,2.82,-2.06,1.9,7.2,1.54,7.62,14.1,-7.55
CCn1nc(C)cc1C(=O)Nc1cc(F)ccc1OCC1CCCO1 (stereo not given),-3.27,2.6,19.7,7.39,0.686,-0.21,9.78,34,4.76,9.41,-11.3
O=C1NCCN1C1CCN(CCc2cccs2)CC1,-7,18.2,-1.15,-8.84,5.78,-3.16,17.5,2.25,5.71,23.5,-17.6
CNC(=O)CS(=O)(=O)Cc1cc(Cl)c2c(c1)OCCCO2,-1.64,12.7,-5.11,-6.27,3.87,-2.66,7.62,-4.79,10.3,24.1,-6.28
COc1ccc(CN(C)C(=O)CCC(=O)c2cccs2)c(OC)c1OC,-2.26,-2.74,-1.79,9.32,2.78,-6.39,10.7,18.4,9.38,21,2.3
C1CC1c1nsc(N2CCN(C3CC3)CC2)n1,-5.35,13.7,2.89,8.66,5.49,13.2,13.3,12.3,6.45,15,-6.12
Cc1noc(CN2CCN(CC(C)O)CC2)n1 (stereo not given),-0.907,8.11,-4.38,4.09,0.195,1.25,9.21,-0.0675,6.93,8.54,-4.47
